Screening data deposited in PubChem BioAssay by several laboratories.
The list is not random: actives were taken first. Their share in the collection is about 28%.
PLK1 inh = inhibitors of human PLK1 kinase | P53350 | actives 0.53% (n = 97,000) | inhibition, % at 10 µM | recombinant PLK1 kinase, TR-FRET peptide phosphorylation | AID 619;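 active = inhibition of 50% or more in the single-concentration screen; inactive = inhibition below 50%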;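 note: 0% = DMSO max control and 100% = H-89 dihydrochloride min control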
CYP2C19 inh = human CYP2C19 inhibition. CYP2C19 Supersomes, luciferin-H EGE luminescence, 30 min. actives 21% (n = 96,000). P33261. inhibition, % at 5 µM. AID 778;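 active = CYP2C19 inhibition above a set limit at 5 µM in the primary screen, cut at about 50% in these data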;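 note: plate controls were negative control wells for no effect and 2.5 mM tranylcypromine positive control for full effect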
Target sequence (P33261 whole entry, looked up): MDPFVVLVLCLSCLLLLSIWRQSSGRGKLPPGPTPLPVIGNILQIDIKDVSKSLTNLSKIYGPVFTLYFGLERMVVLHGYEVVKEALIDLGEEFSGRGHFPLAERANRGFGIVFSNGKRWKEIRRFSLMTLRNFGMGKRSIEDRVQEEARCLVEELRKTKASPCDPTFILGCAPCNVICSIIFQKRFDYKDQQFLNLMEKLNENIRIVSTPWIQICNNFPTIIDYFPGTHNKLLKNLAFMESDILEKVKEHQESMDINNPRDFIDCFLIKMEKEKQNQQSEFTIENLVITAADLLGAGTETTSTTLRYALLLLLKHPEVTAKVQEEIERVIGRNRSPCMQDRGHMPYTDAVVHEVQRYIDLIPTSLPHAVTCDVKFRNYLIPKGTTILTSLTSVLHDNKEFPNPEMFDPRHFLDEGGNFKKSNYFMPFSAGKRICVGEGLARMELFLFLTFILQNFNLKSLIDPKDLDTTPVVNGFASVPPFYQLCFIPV
CYP2C19 activ = cytochrome P450 2C19 (human) activation | P33261 | recombinant CYP2C19, luciferin-H EGE luminescence; active compounds read high; 0 = fully inhibited enzyme, 1 = untreated enzyme | activation factor at 5 µM | 96,000 tested, under 10 active | AID 1025;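 active = activation factor of at least 2 at 5 µM in the primary screen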;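 note: 0 = wells with 2.5 mM tranylcypromine and 1 = vehicle-only wells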
PLK1 PBD inh = Plk1 (human) PBD binding inhibition. P53350. Plk1 PBD phosphopeptide binding, fluorescence polarization. inhibition, %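 (tested at about 20 µM)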. actives 0.13% (n = 97,000). AID 693; in the data active = inhibition above about 34%, passing the limit was not always enough
CYP2C9 inh = human CYP2C9 inhibition. P11712. inhibition, % at 5 µM. AID 777. CYP2C9 Supersomes, luciferin-H conversion, luminescence. actives 20% (n = 96,000);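 active = blocking of liver enzyme CYP2C9 beyond about 50% at 5 µM, limit read from the data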
CYP2C9 activ = increases human cytochrome P450 2C9 activity. P11712. activation factor at 5 µM. actives 1.4% (n = 96,000). recombinant CYP2C9, luciferin-H conversion, luminescence; active compounds read high; factor 1 = untreated enzyme, 0 = blocked;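 active = activation factor of 2 or more for CYP2C9 at a 5 µM dose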;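 note: 0 = sulfaphenazole-blocked wells and 1 = vehicle-only wells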
Starred values were filed as active, the others as inactive.

What do the screens show for `O=C1CN(C(=O)COc2ccccc2)CCN1`?
PLK1 inh: 61.4*; PLK1 PBD inh: -3.8

How did O=C(NCc1cn2ccsc2n1)c1cccs1 do in these assays?
PLK1 inh: -7.8; CYP2C19 inh: -3.7; CYP2C19 activ: 1; PLK1 PBD inh: 8.7; CYP2C9 inh: 0.7; CYP2C9 activ: 1

How did S=c1[nH]nc(COc2ccc3c(c2)OCO3)n1-c1ccccc1 do in these assays?
PLK1 inh: -8.2; CYP2C19 inh: 45.1; CYP2C19 activ: 0.5; PLK1 PBD inh: 4.7; CYP2C9 inh: -3.2; CYP2C9 activ: 1

What do the screens show for `CCOc1ccccc1-c1nc(SCC(=O)O)n[nH]1`?
PLK1 inh: -3.4; CYP2C19 inh: -10.8; CYP2C19 activ: 1.1; PLK1 PBD inh: -4.6; CYP2C9 inh: -10.8; CYP2C9 activ: 1.1

Results for C(=N\N1CCN(Cc2cccc3ccccc23)CC1)/c1ccco1 ?
PLK1 inh: -6.5; CYP2C19 inh: 50.0*; CYP2C19 activ: 0.5; PLK1 PBD inh: -10.9; CYP2C9 inh: -26.0; CYP2C9 activ: 1.3

Results for Brc1ccccc1-c1nnc(COc2cccc3cccnc23)o1 ?
PLK1 inh: -10.1; CYP2C19 inh: 91.2*; CYP2C19 activ: 0.1; PLK1 PBD inh: -11.9; CYP2C9 inh: -186.9; CYP2C9 activ: 2.9*

How did CCC(C)n1cnc2c(c1=O)c1nc3ccccc3nc1n2Cc1ccc2c(c1)OCO2 (stereo not given) do in these assays?
PLK1 inh: -15.8; CYP2C19 inh: 81.1*; CYP2C19 activ: 0.2; PLK1 PBD inh: -0.2; CYP2C9 inh: 98.8*; CYP2C9 activ: 0

How did COc1ccc2cc(CN(CC3COCCO3)S(=O)(=O)c3ccccc3)c(=O)[nH]c2c1 (stereo not given) do in these assays?
PLK1 inh: 0.3; CYP2C19 inh: 3.1; CYP2C19 activ: 1; PLK1 PBD inh: -4.0; CYP2C9 inh: 84.9*; CYP2C9 activ: 0.2

What do the screens show for `COc1ccc(Nc2nc(C(=O)NCCCN3CCOCC3)cs2)cc1`?
PLK1 inh: -7.4; CYP2C19 inh: 27.3; CYP2C19 activ: 0.7; PLK1 PBD inh: 12.0; CYP2C9 inh: 33.3; CYP2C9 activ: 0.7

How did Cc1nn(Cc2ccccc2Cl)c(C)c1C(=O)NC1=NCCS1 do in these assays?
PLK1 inh: 3.8; CYP2C19 inh: 65.5*; CYP2C19 activ: 0.3; PLK1 PBD inh: 11.2; CYP2C9 inh: 41.6; CYP2C9 activ: 0.6

Results for CCOC(=O)N1CCN(C(=O)CN2C(=O)CC(C)(C)S(=O)(=O)c3ccccc32)CC1 ?
PLK1 inh: 2.3; CYP2C19 inh: 54.9*; CYP2C19 activ: 0.5; PLK1 PBD inh: -34.1; CYP2C9 inh: -64.0; CYP2C9 activ: 1.6

What do the screens show for `CCN(CC)S(=O)(=O)c1cc(-c2nnc(-c3ccc(Br)cc3)o2)ccc1Cl`?
PLK1 inh: 3.9; CYP2C19 inh: 34.1; CYP2C19 activ: 0.7; PLK1 PBD inh: -1.8; CYP2C9 inh: 60.4*; CYP2C9 activ: 0.4

How did O=C(c1cccc(-n2cnnn2)c1)N1CCOCC1 do in these assays?
PLK1 inh: -13.9; CYP2C19 inh: -13.3; CYP2C19 activ: 1.1; PLK1 PBD inh: -6.3; CYP2C9 inh: -15.8; CYP2C9 activ: 1.2

What do the screens show for `CCCc1cc(C(=O)Nc2nccs2)cs1`?
PLK1 inh: -7.0; CYP2C19 inh: 40.4; CYP2C19 activ: 0.6; PLK1 PBD inh: -18.0; CYP2C9 inh: 52.5*; CYP2C9 activ: 0.5

Results for Cc1[nH]c2ccccc2c1C(=O)CN1CCCCC1C (stereo not given) ?
PLK1 inh: 45.6; CYP2C19 inh: -1.4; CYP2C19 activ: 1; PLK1 PBD inh: 4.4; CYP2C9 inh: -1.8; CYP2C9 activ: 1

What do the screens show for `CCOC(=O)c1ccc(N2C(=O)CC(NC3CCN(C(=O)c4cccc(Cl)c4)CC3)C2=O)cc1` (stereo not given)?
PLK1 inh: -3.9; CYP2C19 inh: 34.1; CYP2C19 activ: 0.7; PLK1 PBD inh: 2.7; CYP2C9 inh: 33.1; CYP2C9 activ: 0.7

What do the screens show for `CCCOc1ccc(N2C(=O)CC(N3CCN(c4ccccc4OC)CC3)C2=O)cc1` (stereo not given)?
PLK1 inh: -8.7; CYP2C19 inh: 1.3; CYP2C19 activ: 1; PLK1 PBD inh: 29.3; CYP2C9 inh: -13.4; CYP2C9 activ: 1.1

Results for C=C(C)C1CC=C(C)/C(=N/NC(=O)CNc2ccc(OCC)cc2)C1 (stereo not given) ?
PLK1 inh: -7.2; CYP2C19 inh: 2.9; CYP2C19 activ: 1; PLK1 PBD inh: -1.1; CYP2C9 inh: 5.3; CYP2C9 activ: 0.9

Results for COc1ccc(NC(=O)CN(C2CCCCC2)S(C)(=O)=O)cc1OC ?
PLK1 inh: -13.6; CYP2C19 inh: 50.5*; CYP2C19 activ: 0.5; PLK1 PBD inh: 8.5; CYP2C9 inh: 34.8; CYP2C9 activ: 0.7

How did Cc1cc(C)cc(N(C(=O)c2ccc3c(c2)OCO3)C2C=CS(=O)(=O)C2)c1 (stereo not given) do in these assays?
PLK1 inh: -2.8; CYP2C19 inh: 53.5*; CYP2C19 activ: 0.5; PLK1 PBD inh: -20.3; CYP2C9 inh: -12.7; CYP2C9 activ: 1.1

How did O=C(CCn1c(=O)oc2ccccc21)Nc1nc2ccccc2s1 do in these assays?
PLK1 inh: 9.6; CYP2C19 inh: 52.5*; CYP2C19 activ: 0.5; PLK1 PBD inh: 0.3; CYP2C9 inh: 59.2*; CYP2C9 activ: 0.4

What do the screens show for `O=C(NCNC(=O)c1ccccc1)c1ccccc1`?
PLK1 inh: -11.0; CYP2C19 inh: 93.7*; CYP2C19 activ: 0.1; PLK1 PBD inh: 0.9; CYP2C9 inh: -3.1; CYP2C9 activ: 1

What do the screens show for `CCCCCn1c(CN2CCN(C(=O)OCC)CC2)nc2c1c(=O)[nH]c(=O)n2C`?
PLK1 inh: -11.7; CYP2C19 inh: -9.7; CYP2C19 activ: 1.1; PLK1 PBD inh: 4.3; CYP2C9 inh: -4.3; CYP2C9 activ: 1

What do the screens show for `Cn1nc(-c2ccc(C(=O)NCC3CCCO3)cc2)c2ccccc2c1=O` (stereo not given)?
PLK1 inh: 0.0; CYP2C19 inh: 29.4; CYP2C19 activ: 0.7; PLK1 PBD inh: -19.6; CYP2C9 inh: 12.8; CYP2C9 activ: 0.9

Results for O=S(=O)(c1ccc(Br)s1)N1CCN(c2ccccn2)CC1 ?
PLK1 inh: -0.9; CYP2C19 inh: 99.4*; CYP2C19 activ: 0; PLK1 PBD inh: 12.9; CYP2C9 inh: 98.1*; CYP2C9 activ: 0

What do the screens show for `COc1ccccc1-c1noc(-c2ccco2)n1`?
PLK1 inh: -5.8; CYP2C19 inh: 49.7; CYP2C19 activ: 0.5; PLK1 PBD inh: 15.0; CYP2C9 inh: -5.0; CYP2C9 activ: 1.1

Results for Cn1c(=O)oc2cc(S(=O)(=O)N3CCCC(C(=O)NCCN4CCOCC4)C3)ccc21 (stereo not given) ?
PLK1 inh: 15.8; CYP2C19 inh: -5.3; CYP2C19 activ: 1.1; PLK1 PBD inh: 25.6; CYP2C9 inh: 3.0; CYP2C9 activ: 1

How did Cc1ccc(NC(=O)CC(NCCN2CCOCC2)C(=O)O)cc1Cl (stereo not given) do in these assays?
PLK1 inh: 1.2; CYP2C19 inh: 17.9; CYP2C19 activ: 0.8; PLK1 PBD inh: -14.2; CYP2C9 inh: 28.3; CYP2C9 activ: 0.7
